# Assay results: PubChem BioAssay (NCI)
# This is part of a sample that, as a whole, favours compounds with a hit. Of some 83,000 tested, about 20% had one in any assay.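 Growth was measured after 48 h exposure to one concentration of compound in 96-well plates. Values under 10 count as active.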 Values without a mark were called inactive. Active and inactive are the calls of the source.
# What was measured:
# Assay in all cases: NCI-60 one-dose screen, 48 h (100 = growth as untreated, 0 = no growth, -100 = all killed)
# Conditions in all cases: 10 µM unless noted
# [1] = tested on: HCT-15 colon
# [2] = tested on: HT29 colon
# [3] = tested on: SNB-75 CNS
# [4] = tested on: SNB-19 CNS
# [5] = tested on: U251 CNS
# [6] = tested on: PC-3 prostate
# [7] = tested on: SK-MEL-5 melanoma
# [8] = tested on: UACC-62 melanoma
# [9] = tested on: LOX IMVI melanoma
# [10] = tested on: SK-MEL-28 melanoma
# [11] = tested on: SK-MEL-2 melanoma
# [12] = tested on: EKVX NSCLC
# [13] = tested on: SN12C renal
# [14] = tested on: UO-31 renal
# [15] = tested on: TK-10 renal
# [16] = tested on: ACHN renal
# [17] = tested on: A498 renal
# [18] = tested on: CCRF-CEM leukemia
# [19] = tested on: MOLT-4 leukemia
Compound,growth [1],growth [2],growth [3],growth [4],growth [5],growth [6],growth [7],growth [8],growth [9],growth [10],growth [11],growth [12],growth [13],growth [14],growth [15],growth [16],growth [17],growth [18],growth [19]
COc1cc(NC(=O)c2cc(OC)c3ccn(C)c3c2)cc2c1C[C@]1(C)CC[C@@H](O)C(C)(C)[C@H]1O2,58.1%,61.7%,42.2%,72.9%,43.1%,41.7%,42%,53.5%,19.9%,36.9%,31.1%,65.2%,86.6%,2.9% (active),90%,36.6%,1.9% (active),19.6%,6.92% (active)
Cc1nssc1=S,104%,102%,92.3%,96.5%,102%,88.2%,108%,104%,89.4%,101%,88.6%,96.5%,118%,87.9%,96.4%,109%,147%,92.2%,–
Cc1ccccc1C[P+](c1ccccc1)(c1ccccc1)c1ccccc1,107%,10.5%,9.33% (active),28.7%,16.4%,14.5%,-23.2% (active),18.8%,14.7%,27.2%,2.07% (active),29.5%,40.5%,76.6%,36.1%,71%,89.5%,24.9%,35.7%
C=C1C(=O)O[C@H]2[C@H]1CC/C(COC(=O)c1ccccc1)=C\CC[C@@]1(C)O[C@@H]21,-66.1% (active),-62.7% (active),68.8%,33.1%,26.8%,35%,12%,-66.9% (active),-88.6% (active),-33.9% (active),15%,11.5%,-22.4% (active),-95.7% (active),-0.228% (active),-83.7% (active),99.4%,-26% (active),–
Nc1n[nH]c2cccc(C#Cc3cccc(NC(=O)c4cccc(C(F)(F)F)c4)c3)c12,30.2%,13.3%,30.5%,80.1%,49.4%,39.9%,43.9%,26.1%,2.44% (active),23.9%,8.52% (active),65.4%,40.7%,3.58% (active),41%,28.6%,14.9%,28.8%,27.3%
C=C1C(=O)O[C@H]2[C@H]1CC/C(COC(=O)c1ccc(C#N)cc1)=C\CC[C@@]1(C)O[C@@H]21,-7.25% (active),-4.64% (active),77.3%,47.7%,40.6%,50.6%,42.9%,-25.2% (active),-81.4% (active),3.18% (active),37.9%,16%,17.4%,-1.25% (active),40.2%,0.811% (active),99.7%,-25.8% (active),-29.3% (active)
Cc1cc(NCCN(C(C)C)C(C)C)nc(/N=C(\N)Nc2ccc(Cl)c(C(F)(F)F)c2)n1,-56.2% (active),-86.6% (active),-100% (active),-83.3% (active),-84.4% (active),-94% (active),-91.5% (active),-91.6% (active),-70.6% (active),-87.2% (active),-89.4% (active),-17.5% (active),-45.6% (active),-90.9% (active),-80.6% (active),-81.1% (active),-88.8% (active),-68% (active),-69.2% (active)
CC(C)CCC[C@@H](C)[C@H]1CC[C@H]2[C@@H]3CC=C4N(c5ccccc5)C(=O)CC[C@]4(C)[C@H]3CC[C@]12C,96.4%,90.3%,93.6%,109%,101%,80.4%,99.1%,98.9%,98%,106%,101%,96.7%,86.2%,91.7%,97.4%,105%,118%,92.2%,79.9%
Cc1cn(C2CC(F)C(CO)O2)c(=O)[nH]c1=O (configuration not stated),107%,98.9%,81.8%,90.1%,96.7%,93.8%,74.4%,81.1%,97.7%,105%,115%,89.1%,94.8%,77.6%,91.9%,83.7%,112%,80.7%,57%
CC(=S)Nc1ccccc1,99.4%,94.3%,87.3%,97.8%,96.2%,84.9%,98%,96.8%,91.2%,112%,97.3%,87.3%,92.9%,81.5%,109%,97.4%,103%,102%,103%
S=c1[nH]nc(Cn2c3ccccc3c3ccncc32)o1,110%,94.6%,102%,98.6%,94.8%,99.4%,102%,93.3%,97.8%,101%,96.6%,106%,102%,97.3%,102%,98.3%,97.3%,84.6%,93.8%
COC(OC)C1(c2ccccc2)NC(=O)NC1=O (configuration not stated),110%,106%,94%,106%,107%,103%,115%,106%,109%,106%,104%,112%,101%,101%,101%,108%,108%,112%,89.1%
O=C(O)c1cc2ccccc2cc1Nc1ccccc1,99.4%,117%,102%,94.6%,93.5%,95.7%,69.4%,103%,91.8%,107%,99.2%,97.6%,101%,82.5%,127%,98.8%,102%,94.1%,91.1%
Cc1ccc2c(c1)Nc1ccc(C)cc1C2(C)C,96%,79%,83.9%,115%,100%,90.6%,97.9%,100%,101%,105%,88.9%,87.8%,103%,91.3%,102%,112%,118%,92.8%,73.4%
CC(C)(C)NC(C1=CC(C)(C)c2ccccc2C1=O)c1ccccc1 (configuration not stated),-58.7% (active),-60.2% (active),16.3%,25%,-67.7% (active),-79% (active),3.82% (active),-23.5% (active),-66% (active),-10.5% (active),-65.1% (active),-1.1% (active),-14.3% (active),-97.4% (active),-6.87% (active),-10.5% (active),45.1%,-5.2% (active),-47.4% (active)
COc1cc2ncnc(Oc3ccc(NC(=O)Nc4ccc(C5(C#N)CCCC5)cc4)c4ccccc34)c2cc1OC,74.5%,35%,36.1%,36.7%,-49.3% (active),56.8%,50.2%,40%,47.7%,64.1%,80.9%,57.7%,21.3%,55.8%,24.1%,29.3%,82.4%,77.5%,60.9%
